An excerpt weighted towards active compounds, which were near 8.1% of everything screened.
MCF10A rerep: inducers of DNA re-replication in MCF 10A breast cells. MCF 10A DNA re-replication, Hoechst nuclear intensity, 48 h. Potency, µM (series often up to 46.1 µM), most hits filed as activators. actives 2.9% (n = 350,000); further: nearly all actives have a fitted effect of over 50% in size
ELG1 DNA repair: ELG1-dependent DNA repair inhibition; HEK293T ELG1-luciferase reporter, luminescence, 16 h; DNA damage induced by 5-fluorouridine; Potency, µM (doses to about 46.1 µM), usual class: inhibitors; actives 2.3% (n = 330,000); AID 504467; further: nearly all actives have a fitted effect of over 55% in size
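Luminescence from the luciferase reporter, measured 30 min after ONE-Glo reagent at room temperature, was the read-out. Beforehand, 2,000 cells per well were exposed for 16 hr at 37 °C to 5-fluorouridine together with compound or vehicle.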
KB-3-1 tox: KB-3-1 parental cell cytotoxicity; KB-3-1 viability, CellTiter-Glo ATP luminescence, 72 h; AID 1347075; Potency, µM (highest dose often 46.1 µM), hits mostly cytotoxic; actives 1.4% (n = 400,000); further: nearly all actives have a fitted effect of over 60% in size
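Using CellTiter-Glo luminescence, growth of non-resistant KB-3-1 adenocarcinoma cells is assessed 72 h after pin-tool compound addition at 37 °C. Normalized responses across the concentration series yield fitted curves.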
SW480 rerep: DNA re-replication induction in SW480 cells; SW480 DNA re-replication, Hoechst DNA content imaging, 48 h; Potency, µM (series often up to 46.1 µM), usual class: activators; actives 1.8% (n = 340,000); AID 624297; further: nearly all actives have a fitted effect of over 55% in size
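SW480 cells exposed to compounds for 48 hr at 37 C, 5% CO2, then Hoechst-stained 40 min. Nuclear DNA content imaged by fluorescence scanning (405 nm excitation, 500-530 nm emission); re-replication scored as increased high-intensity nuclei.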
KB-V1 MDR tox: kills drug-selected multidrug resistant KB-V1 cells; Potency, µM (top dose mostly 46.1 µM), hits mostly cytotoxic; actives 3.4% (n = 400,000); KB-V1 MDR cells viability, CellTiter-Glo, 72 h; further: nearly all actives have a fitted effect of over 60% in size
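qHTS viability screen in drug-selected KB-V1 MDR cells: 72 h compound treatment at 37 degrees C, ATP luminescence end point.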
A number is an active result; 0 = inactive; ? = inconclusive; - = no result shown; ! = a repeat was not active; [ ] = dose if it differs, or a comment. The call rests on the fitted dose curve; in most records, active means well fitted curve in the direction sought with a large enough effect; inconclusive means small, poorly fitted or top-dose-only effect, or another doubt; inactive means no such curve, though single readings can be large; an effect the other way counts as inactive or inconclusive.

SMILES	MCF10A rerep	ELG1 DNA repair	KB-3-1 tox	SW480 rerep	KB-V1 MDR tox
O=C(NCc1ccccn1)c1cc(-c2ccccc2)nc2ccccc12	0	?	0	?	0
COc1cc(C(=O)Nc2nc(OC)c(-c3ccccc3)c(OC)n2)cc(OC)c1OC	0	9.2µM	0	0	0
COc1ccccc1C(=O)NCc1ccc(-c2nc3ccccc3s2)cc1	0	?	0	0	0
Nc1nccc(-c2cc(-c3ccc(Cl)cc3Cl)no2)n1	0	?	0	0	?
CSc1ccc(CN2CCC(CO)(Cc3ccc(Cl)cc3)CC2)cc1	?	0	?	?	?
COc1ccc(Nc2nc(-c3sc(C)nc3C)cs2)cc1	?	0	5.8µM	1.5µM	1.6µM
CCOC(=O)C1CCN(C(=O)c2ccc(N3CCCC3=O)cc2)CC1	0	0	0	0	?
Cc1ccc(Nc2nc(N)nc(CN3CCN(Cc4ccc5c(c4)OCO5)CC3)n2)cc1	0	?	0	0	?
CS(=O)(=O)c1ccc2nc(NC(=O)c3ccccc3Cl)sc2c1	0.82µM	0	0	0	0
C(=N\N1CCOCC1)/c1nc(-c2ccccc2)n2ccccc12	0	0	0	0	0
O=C(NNC(=O)c1ccccc1O)c1ccc(NS(=O)(=O)c2ccc(F)c(F)c2)cc1	0	0	?	?	0
CCc1[nH]nc2c1C1(CCN(C(=O)OCc3ccccc3)CC1)C(C#N)=C(N)O2	0	0	0	0	0
O=C(Nc1ccc2[nH]c3c(c2c1)CCCC3)c1ccco1	0	4.47µM	?	0	0
Cc1cc(C)nc(-n2nc(C)cc2NC(=O)c2cccc(S(=O)(=O)N(C)C)c2)n1	0	0	0	0	0
O=c1ccc(Oc2nc(N3CCOCC3)nc(N3CCOCC3)n2)n[nH]1	0	0	0	?	0
O=C1CC(N2CCCCCC2)C(=O)N1c1ccc2c(c1)OCO2 (configuration not stated)	14.6µM	0	0	0	0
CC(C)CC(N)c1csc(Nc2ccc(C(F)(F)F)cn2)n1 (configuration not stated)	-	-	?	-	16µM
Cc1oc2ncnc(N)c2c1C	0	0	0	0	?
COc1ccc(C(=O)N(Cc2ccco2)Cc2cc3cc(C)ccc3[nH]c2=O)cc1OC	0	-	0	0	0
CC(C)N1CCc2c(sc(NC(=O)Cc3ccccc3)c2C(N)=O)C1	0	0	0	0	0
Cc1ccc(NS(=O)(=O)c2cc(C(=O)Nc3cccc(N(C)S(C)(=O)=O)c3)ccc2C)c(C)c1	0	?	0	0	16.4µM
Cc1occc1C(=O)Nc1nn[nH]n1	0	?	0	0	0
O=C(O)CSc1ncccc1C(=O)O	9.2µM	0	0	0	0
CCN(CC(=O)Nc1ccccc1OC)C(=O)COc1ccc2ccccc2c1	0	0	0	0	15µM
S=C(NCCN1CCOCC1)N1CCN(c2cccc(Cl)c2)CC1	0	0	?	0	4.6µM
SMILES	MCF10A rerep	ELG1 DNA repair	KB-3-1 tox	SW480 rerep	KB-V1 MDR tox
O=C1[C@H](Cc2ccccc2)NCCCC[C@@H](c2ccc(Cl)cc2)N1Cc1ccc(Cl)cc1	?	-	11.6µM!	?	?
O=C(Cn1nc(C(F)(F)F)c2c1CCC2)N1CCN(c2ccccc2)CC1	?	0	0	0	16µM
O=C(Nc1ccc2ccccc2c1)N1CCCN(CCOc2ccccc2)CC1	0	?	?	0	14.6µM
NC(CO)c1csc(Nc2ccc(C(F)(F)F)cn2)n1 (configuration not stated)	-	-	0	-	0
CCCn1c(SCC(=O)N2CCCCC2)nnc1-c1ccco1	?	0	0	0	0
Cc1ccc(Cn2nnc3c(=O)[nH]c(C4CCCN(C(=O)Nc5ccc(F)cc5)C4)nc32)cc1 (configuration not stated)	0	16µM	0	0	0
Cc1csc(NC(=O)CCc2ccc(S(=O)(=O)N3CCOCC3)cc2)n1	?	0	0	0	23µM
CN(Cc1c(C(=O)N/N=C/c2ccccc2)nnn1-c1nonc1N)c1ccccc1	0	0	0	0	0
Cc1ccc(C)[n+](CC(=O)c2ccc(-c3ccccc3)cc2)c1	?	7.3µM	0	0	0
Cc1ccc(-n2nc3c(c2NC(=O)c2ccc4c(c2)OCO4)CS(=O)(=O)C3)cc1	0	0	0	0	0
CCOC(=O)C1(S(=O)(=O)c2ccc(Cl)cc2)CCN(Cc2ccc(Cl)cc2)CC1	0	0	?	?	8.2µM
Cc1cc(NC(=O)c2cccnc2Cl)ccc1NC(=O)c1cc2ccccc2o1	?	?	0	0	?
Cc1cc(/C=N/NC(N)=S)c(C)n1-c1ccc(Cl)c(Cl)c1	26µM	?	0	18µM	0
CC(C)CNC(=O)COC(=O)c1c2c(nc3ccccc13)/C(=C/c1cccs1)CC2	3.26µM	?	0	3.66µM	?
CCc1ccccc1N1C(=O)CN(Cc2cc(OC)c(OC)c(OC)c2)C1=S	0	0	0	0	0
COC(=O)c1ccc(/C(O)=C(\C#N)c2nc3ccccc3s2)cc1	0	?	0	0	8.2µM
O=C(NCCNc1ccc([N+](=O)[O-])cc1)c1ccco1	0	0	0	0	0
N#CC1=C(N)C2=CCCC[C@H]2[C@H](c2cccc(F)c2)C1(C#N)C#N	20.6µM	0	0	0	0
COc1ccc(NC(=O)CN(C)C(=O)c2cc(-c3ccc(Cl)cc3)nc3ccccc23)cc1	18µM	?	0	0	?
Cc1ccccc1N1CCN(C2CCCN(C(=O)c3cn4cccc(C)c4n3)C2)CC1 (configuration not stated)	0	?	0	0	?
Cc1cc(C)c2nc(SCC(=O)N3CC(=O)Nc4ccccc43)c(C#N)cc2c1	0.82µM	?	0.651µM	1.3µM	0.731µM
O=S(=O)(c1cc(F)ccc1F)N1CCC2(CC1)OCCN2S(=O)(=O)c1ccccc1	0	0	0	?	0
COc1ccc(C(=O)Nc2ccc(Cl)cn2)cc1S(=O)(=O)N1CCCC1	0	0	0	0	0
COc1ccc(CN(C(=S)Nc2ccccc2)C2CC(=O)N(c3ccccc3)C2=O)cc1 (configuration not stated)	?	?	0	0	4.6µM
CCCC(c1c(C)n(C)n(-c2ccccc2)c1=O)c1c(C)n(C)n(-c2ccccc2)c1=O	0	0	21µM	0	?
CCN(CC(=O)Nc1ccccc1C(F)(F)F)C(=O)c1ccc(NC(=O)c2cccs2)cc1	-	-	0	-	0
CCc1nc2oc3ccccc3c(=O)c2c(=O)n1CCOC	0	0	0	0	0
Cc1ccc(C(=O)/C=C/c2cn(CC(O)CN3CCCCCC3)c3ccccc23)cc1 (configuration not stated)	-	-	0	-	0
COc1ccc(NC(=O)CCCS(=O)(=O)c2nc(-c3ccccc3OC)cc(C(F)(F)F)n2)c(OC)c1	-	-	0	-	?
Cc1nn(-c2ccccc2)c(C)c1C(=O)OCC(O)=C(C#N)c1nc2ccccc2[nH]1	18.4µM	-	0	?	0

High-throughput results as filed in PubChem.
